Source: PubChem BioAssay (Pan Lab, Icahn School of Medicine at Mount Sinai)
ROC1-CUL1 inh = blocks human RBX1-Cullin-1 di-ubiquitin formation. P62877+Q13616. in vitro K48 di-Ub FRET, acceptor:donor ratio, 45 min. inhibition, % at 10 µM. 0.6% of 140,000 active; in the data active = inhibition above about 25%
Target sequence (P62877 whole entry, looked up): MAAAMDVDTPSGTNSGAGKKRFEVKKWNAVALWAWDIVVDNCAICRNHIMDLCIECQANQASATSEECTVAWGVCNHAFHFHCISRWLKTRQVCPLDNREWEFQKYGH
Target sequence (Q13616 whole entry, looked up): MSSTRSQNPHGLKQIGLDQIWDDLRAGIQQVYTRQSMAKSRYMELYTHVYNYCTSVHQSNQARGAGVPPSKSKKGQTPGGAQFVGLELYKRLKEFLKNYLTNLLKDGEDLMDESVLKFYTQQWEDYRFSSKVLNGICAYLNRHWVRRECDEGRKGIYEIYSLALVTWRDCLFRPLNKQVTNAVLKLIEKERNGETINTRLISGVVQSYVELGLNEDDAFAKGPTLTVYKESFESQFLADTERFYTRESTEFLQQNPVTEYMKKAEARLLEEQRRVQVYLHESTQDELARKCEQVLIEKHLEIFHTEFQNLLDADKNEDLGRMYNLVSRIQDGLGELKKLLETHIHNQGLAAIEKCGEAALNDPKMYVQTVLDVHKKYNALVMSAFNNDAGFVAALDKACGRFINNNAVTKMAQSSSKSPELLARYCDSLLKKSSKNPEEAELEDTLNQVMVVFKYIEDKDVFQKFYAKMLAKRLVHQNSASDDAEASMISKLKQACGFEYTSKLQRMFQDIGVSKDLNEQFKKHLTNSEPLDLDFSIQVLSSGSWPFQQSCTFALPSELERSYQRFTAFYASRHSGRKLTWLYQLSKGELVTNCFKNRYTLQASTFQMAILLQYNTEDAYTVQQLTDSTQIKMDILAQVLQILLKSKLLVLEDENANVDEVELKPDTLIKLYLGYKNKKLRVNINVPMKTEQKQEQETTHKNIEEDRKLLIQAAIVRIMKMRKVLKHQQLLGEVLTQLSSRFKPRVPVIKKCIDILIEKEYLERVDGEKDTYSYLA
* hit, by the source's call. Many of the other results were omitted from the sample, so hits are more common in it than they were.

SMILES	ROC1-CUL1 inh
CS(=O)(=O)c1ccc([N+](=O)[O-])cn1	63.0*
O=C1C(=O)N(CCc2c[nH]c3ccccc23)C(c2cccc(F)c2)C1C(=O)c1ccccc1 (configuration not stated)	7.7
CN1CC(=NC(=O)N(C)c2ccccc2)c2ccccc2C1=O	-3.0
O=C1CC(c2ccccc2)CC2=Nc3ccccc3NC(c3cccc4ccccc34)C12 (configuration not stated)	2.8
COc1cccc(/C=C(/C(=O)c2cc(OC)c(OC)c(OC)c2)c2nc3ccccc3o2)c1	-5.7
COc1ccc(OC)c(C2C(C(=O)Nc3ccccc3)C(C)=Nc3nnnn32)c1 (configuration not stated)	-1.4
CC(C)(C)c1ccc(C(=O)Oc2ccc3c(-c4ccccc4C(=O)O)c4ccc(=O)cc-4oc3c2)cc1	33.4*
COC(=O)c1ccc([C@@H]2Nc3c(OC)ccc(C)c3[C@@H]3C=CC[C@@H]32)cc1	4.4
CC(=O)Nc1nc(Cl)cn(-c2ccc(C)cc2)c1=O	5.7
Cc1nc(NC(=O)/C=C/c2ccc3c(c2)OCO3)sc1C(=O)N(C)C	0.6
CC(C)=CC1C(C(=O)O/N=C(\N)c2ccccc2)C1(C)C (configuration not stated)	-4.0
Cc1cc(C=C2C(=O)NC(=S)NC2=O)c(C)n1-c1sc2c(c1C(=O)Nc1ccccc1)CCCC2	-1.6
CCN(CC)C(=O)c1c(NC(=O)c2ccco2)sc2c1CCC(C(C)(C)C)C2 (configuration not stated)	14.0
CC(C)OC(=O)c1c(-c2ccc(-c3ccccc3)cc2)csc1NC(=O)C1CCCO1 (configuration not stated)	3.7
COc1cc(NC(=O)/C=C/c2ccc(C(C)(C)C)cc2)c(OC)cc1Cl	1.4
Cc1cc(C)c(C(=O)N2CCc3onc(-c4ccc5c(c4)OCO5)c3C2)o1	-6.2
Cc1ccc([C@H]2Nc3ccc(S(=O)(=O)Nc4cccc(Cl)c4C)cc3[C@H]3C=CC[C@H]32)cc1	3.2
O=C1/C(=C/c2ccccc2OCc2ccccc2Cl)C(c2ccccc2)=NN1c1ccc([N+](=O)[O-])cc1	-2.9
COc1cc(/C=C2\SC(=S)N(/N=C/c3cc(OC)c(O)cc3Cl)C2=O)c(Cl)cc1O	45.5*
Cc1ccc(-n2nnnc2SCC#CCO)cc1	-5.9
O=C1C(Sc2ncn[nH]2)=CC(=NS(=O)(=O)c2ccc(Cl)cc2)c2ccccc21	90.5*
Cc1cccc(C)c1OCC(=O)Nn1c(COc2c(C)cccc2C)nc2ccccc2c1=O	-2.8
Cc1ccc(-n2nc(-c3ccccc3)c3nc4ccccc4nc32)cc1	5.3
O=C1N(Cc2cccc(F)c2F)CCCC1(O)CNC1CCCC1 (configuration not stated)	94.3*
COc1cc2c(cc1OC)CN(C(=O)CN1Cc3ccccc3OC(c3ccsc3)C1)CC2 (configuration not stated)	-3.9
SMILES	ROC1-CUL1 inh
Nc1ccc2nn(-c3ccccc3)nc2c1Br	-7.9
O=C1NN(c2ccc(Cl)c(Cl)c2)C(=O)/C1=C/c1cccc([N+](=O)[O-])c1	8.9
Fc1ccc(-c2nnc3c(Cl)nc4ccccc4n23)cc1	10.9
O=C(NC1CCCN(CCc2ccccc2)C1)c1ccc(F)c(Cl)c1 (configuration not stated)	2.6
Nc1nc(N)c2c(F)c(N)ccc2n1	65.3*
O=C(OC1=CC(=O)c2ccccc2C1=O)c1ccccc1	-17.1
COc1cc(/C=C2/C(=O)NN(c3ccc(Cl)cc3)C2=O)ccc1OCc1ccc(F)cc1	0.2
N#CC1C(=N)Oc2n[nH]c(C(F)(F)F)c2C1c1ccc(Br)cc1 (configuration not stated)	1.8
CCCCCCOc1ccccc1/C=C1\C(=O)N(c2ccc([N+](=O)[O-])cc2)N=C1c1ccccc1	-0.6
NS(=O)(=O)c1ccc(NCc2ccccc2OCc2ccccc2F)cc1	-2.2
Cc1cccc(OCC(=O)N/N=C/c2cccn2-c2ccc([N+](=O)[O-])cc2)c1	-3.1
Cc1ccc(OCCCOc2c(Cl)cc(Cl)cc2/C=C2\C(=O)NN(c3ccccc3)C2=O)cc1	77.4*
CN1C(=O)N(Cc2ccccc2)c2cccc3cccc1c23	10.6
O=C(O)c1cccc(NC(=O)c2ccc3c(c2)C(=O)N(C2CCCCC2)C3=O)c1	26.5*
CC(=O)c1cccc(NC(=O)c2ccc(Cl)c(S(=O)(=O)N3CCOCC3)c2)c1	34.0*
O=S(=O)(c1ccccc1)c1nc(Cl)ns1	7.5
CCN=C1CC=CC=C(C(=O)/C=C/c2cc(OC)ccc2OC)C1=O	8.4
CCN=C1CC=CC=C(C(=O)/C=C/c2ccc(Br)cc2)C1=O	85.7*
Nc1c(-c2ccccc2)c(-c2ccccc2)nn1-c1ccccc1	-7.4
CN1CC=C2C(C#N)C(=N)C(C#N)(C#N)C(c3ccco3)C2C1 (configuration not stated)	-4.2
CSc1ccc(CNCC2CCNCC2)cc1	-6.0
Oc1ccc(NCc2ccc(OCc3ccccc3)cc2)cc1	1.1
Cc1ncoc1C(=O)N1CCc2[nH]nc(-c3cccc(OC(F)(F)F)c3)c2C1	0.8
O=C(NCc1cccnc1)c1ccccc1Cl	-2.4
Cc1ccc2nc3c(cc(C(=O)N4CCCC4)n3C)c(=O)n2c1	2.3
SMILES	ROC1-CUL1 inh
CN1CCN(C(CC(=O)Nc2ccc(O)cc2)C(=O)O)CC1 (configuration not stated)	7.1
COc1cccc(C(=O)N2CCN(C(=O)CSc3ccc4nnc(-c5cccnc5)n4n3)CC2)c1	-6.9
CC(=O)Nc1cccc2c1C(=O)N(c1cccc(C(=O)O)c1)C2=O	-15.5
CC/C(=N\O)c1ccc(C(C)C)cc1	0.5
CCOc1ccc2nc(SC3CC(=O)N(c4ccc(N5CCCCC5)cc4)C3=O)sc2c1 (configuration not stated)	1.9
CC1=C(C#N)C(=O)N(CCc2ccccc2)C(=O)/C1=C/c1ccc(-c2ccc(S(N)(=O)=O)cc2)o1	26.5*
N#CC1=C(c2ccco2)C(C#N)C(=O)N(C2OCC(O)C(O)C2O)C1=S (configuration not stated)	8.0
Cc1ccc(/C=C2\C(=O)Nc3ccc(Br)cc32)cc1C	1.3
CCCOc1ccc(CN2C(=O)NC(=O)/C(=C\c3cc(Br)c(OCC(=O)O)c(OC)c3)C2=O)cc1OC	-4.3
C#CCOc1cc(Br)c(/C=C2/C(=O)N(c3cccc(C(=O)O)c3)N=C2c2ccccc2)cc1OC	89.6*
O=C1NN(c2cccc(Cl)c2)C(=O)/C1=C/c1cccs1	11.7
CCOCC(=O)Nc1ccccc1C(=O)O	102.9*
CC1=NC(=O)C(C(=O)/C=C/c2ccc3c(c2)OCO3)=C(C)C1	-7.1
O=C(COC(=O)c1ccc(C(O)c2ccccc2)cc1)c1ccccc1 (configuration not stated)	32.3*
CC(CC(=O)c1cccc(N)c1)C(=O)O (configuration not stated)	2.7
Nc1nc(N)c2sc3nc(-c4cccs4)cc(-c4ccc(F)cc4)c3c2n1	6.4
COc1ccc(C2C3=C(N=c4s/c(=C/c5ccc(C(C)C)cc5)c(=O)n42)c2ccccc2CC3)cc1 (configuration not stated)	3.4
COCCCNC(=O)c1cccc(C)c1	0.0
O=C(C1CCCO1)N1CCc2[nH]nc(-c3ccc(C(F)(F)F)cc3)c2C1 (configuration not stated)	-3.0
CCC(C)N1C(=O)S/C(=C/c2ccc(-c3cc(C(=O)O)ccc3Cl)o2)C1=O (configuration not stated)	15.3
Nc1nc2ccc(N)c(Cl)c2c(=O)[nH]1	-4.5
COc1ccc(-c2ccc3c(N)c(C(=O)NC45CC6CC(CC(C6)C4)C5)sc3n2)cc1	8.3
O=C1CC=Cc2ccc(O)c(O)c2C1=O	53.1*
Cc1ccc(C2=NOC(=O)/C2=C\c2ccc(C)o2)cc1	48.6*
